The record followed here is PubChem BioAssay (NCATS).

Structures are written as SMILES. Where “and” joins values, the source holds several entries; their conditions need not be identical. Equal values may be shown once. Calls of active or inactive are those of the source.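 Rule for the calls, unless noted: active = compounds whose dose series gives a full or clear partial fitted curve of increased nuclear translocation; inconclusive = weak partial curve or effect only at the top dose; inactive = no dose-dependent translocation response.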
Potency is the fitted concentration of half-maximal effect.

Glucocorticoid receptor (Homo sapiens), sequence (P04150 whole entry, looked up): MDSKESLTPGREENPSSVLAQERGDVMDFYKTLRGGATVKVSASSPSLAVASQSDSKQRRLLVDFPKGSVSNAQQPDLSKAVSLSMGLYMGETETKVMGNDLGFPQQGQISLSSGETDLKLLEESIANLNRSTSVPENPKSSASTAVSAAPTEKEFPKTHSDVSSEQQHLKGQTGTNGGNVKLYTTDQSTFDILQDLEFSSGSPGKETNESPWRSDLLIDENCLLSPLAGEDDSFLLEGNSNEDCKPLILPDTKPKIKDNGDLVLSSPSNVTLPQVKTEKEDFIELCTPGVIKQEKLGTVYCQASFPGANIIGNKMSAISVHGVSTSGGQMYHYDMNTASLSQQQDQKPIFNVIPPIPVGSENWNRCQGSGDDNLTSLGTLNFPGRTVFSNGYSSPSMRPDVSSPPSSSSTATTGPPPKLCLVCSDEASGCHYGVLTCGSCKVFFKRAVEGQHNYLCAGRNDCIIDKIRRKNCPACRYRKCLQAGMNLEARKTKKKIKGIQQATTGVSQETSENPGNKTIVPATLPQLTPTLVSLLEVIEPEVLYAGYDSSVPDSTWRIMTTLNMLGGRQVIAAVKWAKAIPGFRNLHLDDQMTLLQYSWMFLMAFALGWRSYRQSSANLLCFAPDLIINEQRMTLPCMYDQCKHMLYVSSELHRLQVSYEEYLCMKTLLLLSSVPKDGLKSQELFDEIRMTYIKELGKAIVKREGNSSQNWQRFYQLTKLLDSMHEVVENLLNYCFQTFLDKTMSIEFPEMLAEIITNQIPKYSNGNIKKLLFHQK

The first experiment addresses Glucocorticoid receptor (Homo sapiens) (UniProt P04150). The experiment in a line: GR-GFP Redistribution (AID 450). The note with it: U2OS GR-GFP nuclear translocation, laser cytometry, 2 h.
For `NC(N)=NC(=O)c1nc(Cl)c(N)nc1N`, the Potency was > 46 µM (inactive) and > 20.6 µM (inactive).
On the same count and under the same terms, then `O=NN(CCCl)C(=O)NCCCl`, with > 46 µM (inactive); and `NC(=O)c1cnccn1`, with > 46 µM (inactive).
Same read-out and setting: the figure for `NC(=O)c1ccc(-c2nc(-c3ccc4c(c3)OCO4)c(-c3ccccn3)[nH]2)cc1` is > 46 µM (inactive); for `CC(C)C[C@H](NC(=O)[C@@H](O)[C@H](N)Cc1ccccc1)C(=O)O` it is > 46 µM (inactive).
The same measure, in the same setting: the figure for `CCN(c1ccccc1)c1cc(NC)[n+](C)c(C)n1` is > 46 µM (inactive); for `CC(=O)Oc1ccccc1C(=O)O` it is > 46 µM (inactive); for `Cn1cnc([N+](=O)[O-])c1Sc1ncnc2nc[nH]c12` it is > 46 µM (inactive) and > 20.6 µM (inactive).
Take `CCCC(CCC)C(=O)O`: the Potency was > 46 µM (inactive).
On to `CC(C)(Sc1ccc(CCN(CCCCC2CCCCC2)C(=O)NC2CCCCC2)cc1)C(=O)O`, for which the Potency is > 46 µM (inactive).
As for `Cc1cc2c(C(C)C)c(O)c(O)c(C=O)c2c(O)c1-c1c(C)cc2c(C(C)C)c(O)c(O)c(C=O)c2c1O`, the Potency is > 20.6 µM (inactive) and > 46 µM (inactive).
On the same count and under the same terms, the figure for `CCC(C)(C)C(=O)O[C@H]1C[C@@H](C)C=C2C=C[C@H](C)[C@H](CC[C@@H]3C[C@@H](O)CC(=O)O3)[C@H]21` is > 46 µM (inactive); for `CCOC(=O)N1CCC(=C2c3ccc(Cl)cc3CCc3cccnc32)CC1` it is > 46 µM (inactive) and > 20.6 µM (inactive); for `Cc1ccc2c(c1)C(=O)[C@@]1(O)CCN(c3ccccc3)C1=N2` it is > 46 µM (inactive).

For another experiment the target is unchanged. The experiment in a line: GR-EFC Redistribution (AID 451; calls by dose curve). The note with it: CHO-K1 GR-EFC translocation, beta-gal luminescence, 2 h. Put shortly:
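CHO-K1 cells stably expressing nuclear-localized β-gal enzyme acceptor and GR fused C-terminally to the enzyme donor fragment; ligand-driven nuclear translocation restores β-gal by complementation. Compounds titrated up to 46 uM final, 2 h at 37 °C; luminescence read.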
`NC(N)=NC(=O)c1nc(Cl)c(N)nc1N`: the Potency was > 46 µM (inactive) and > 20.6 µM (inactive).
Still for that read-out and setting: then `O=NN(CCCl)C(=O)NCCCl`, with > 46 µM (inactive).
The same measure, in the same setting: then `NC(=O)c1cnccn1`, with > 46 µM (inactive).
On the same count and under the same terms, the figure for `NC(=O)c1ccc(-c2nc(-c3ccc4c(c3)OCO4)c(-c3ccccn3)[nH]2)cc1` is > 46 µM (inactive); for `CC(C)C[C@H](NC(=O)[C@@H](O)[C@H](N)Cc1ccccc1)C(=O)O` it is > 46 µM (inactive).
In the case of `CCN(c1ccccc1)c1cc(NC)[n+](C)c(C)n1`, the Potency was > 46 µM (inactive).
The same measure, in the same setting: then `CC(=O)Oc1ccccc1C(=O)O`, with > 46 µM (inactive).
Still for that read-out and setting: the figure for `Cn1cnc([N+](=O)[O-])c1Sc1ncnc2nc[nH]c12` is > 46 µM (inactive) and > 20.6 µM (inactive).
Same read-out and setting: then `CCCC(CCC)C(=O)O`, with > 46 µM (inactive); and `CC(C)(Sc1ccc(CCN(CCCCC2CCCCC2)C(=O)NC2CCCCC2)cc1)C(=O)O`, with > 46 µM (inactive).
Take `Cc1cc2c(C(C)C)c(O)c(O)c(C=O)c2c(O)c1-c1c(C)cc2c(C(C)C)c(O)c(O)c(C=O)c2c1O`: the Potency is > 20.6 µM (inactive) and > 46 µM (inactive).
Same read-out and setting: the figure for `CCC(C)(C)C(=O)O[C@H]1C[C@@H](C)C=C2C=C[C@H](C)[C@H](CC[C@@H]3C[C@@H](O)CC(=O)O3)[C@H]21` is > 46 µM (inactive).
On the same count and under the same terms, then `CCOC(=O)N1CCC(=C2c3ccc(Cl)cc3CCc3cccnc32)CC1`, with > 46 µM (inactive); and `Cc1ccc2c(c1)C(=O)[C@@]1(O)CCN(c3ccccc3)C1=N2`, with > 46 µM (inactive).
